Assay [1] relates to Human papillomavirus type 1a protein E7 (residues 44-93). Put plainly: HPV1a E7 fragment binders on microarrays, primary screen, biochemical, small-molecule microarray, residues 44-93, 635 nm fluorescence (AID 1108).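 Further: E7 fragment applied at 1 µg/mL in TBST for 1 h at 4 C; score combines spot fluorescence with its signal to noise ratio.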 To be noted: small-molecule microarray binding, fluorescence 635 nm; higher = more signal.
The nature of assay [2]: modulators of HCV replicon luciferase signal, primary screen, HCV replication inhibitor project, Huh7 cells, luciferase reporter (AID 1109).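 Further: huh7 hepatoma cells harbouring a luciferase neomycin HCV replicon reporter; luciferase luminescence as measure of HCV replicon replication; test concentration not given here.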 The note with it: 48 h, higher = more signal.
For assay [3], the target named is Left-right determination factor 2 (Homo sapiens) (UniProt O00292). Put plainly: LEFTY2 binders on small-molecule microarrays, primary screen, biochemical, small-molecule microarray, 635 nm fluorescence scan (AID 1110). The note with it: LEFTY2 binding, higher = more signal.
In assay [4] the target is Calmodulin-1 (Homo sapiens) (UniProt P0DP23). Put plainly: CALM1 binders on microarrays, EGTA buffer, profiling panel, biochemical, small-molecule microarray, Cy5-labelled CALM1 (AID 1111).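 Further: labelled calmodulin applied in Tris saline Tween buffer holding calcium plus EGTA and DTT.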 The note with it: Cy5-CALM1 binding fluorescence, higher = more signal.
Assay [5] has the same target. Put plainly: calcium-bound CALM1 binders on microarrays, profiling panel, artefact control for SMM control-protein annotation, biochemical, small-molecule microarray, Cy5-labelled CALM1, plus calcium (AID 1112).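 Further: score merges spot fluorescence with signal to noise from triplicate slides.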 To be noted: Cy5-CALM1 binding fluorescence, higher = more signal.
Assay [6] is described as follows: small-molecule microarray binders of probe aWnt5a, primary screen, biochemical, biotinylated probe, 635/667 nm fluorescence (AID 1113).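 Further: score merges 667 nm fluorescence intensity with signal-to-noise per printed feature.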 The note with it: higher = more signal.
Assay [7] can be described thus: small-molecule microarray binders of probe aShh, primary screen, biochemical, biotinylated probe, 635/667 nm fluorescence (AID 1114).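 Further: probe is biotin-labelled aShh protein from a stem cell growth factor screen; measures binding of labelled protein to compounds printed on the slide; score merges feature fluorescence at 667 nm with signal-to-noise.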 The note with it: higher = more signal.
Assay [8] can be described thus: small-molecule microarray binders of probe aNog, primary screen, biochemical, biotinylated probe, 635/667 nm fluorescence (AID 1115).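 Further: probe is biotinylated aNog protein used at 0.15 µg/mL for 1 h at 4 C; z-score combines 667 nm fluorescence of each spot with its signal to noise.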 The note with it: higher = more signal.
Assay [9] deals with Torsin-1A-interacting protein 1 (Homo sapiens) (UniProt Q5JTV8). Put plainly: LAP1 binders from COS7 cell lysate, primary screen, small-molecule microarray, 635/667 nm fluorescence (AID 1116). To be noted: COS7-hLAP1 lysate binding, 635 nm fluorescence, higher = more signal.
For assay [10], the target named is Alpha-bungarotoxin (Bungarus multicinctus) (UniProt P60615). Put plainly: alpha-bungarotoxin binders on microarray, profiling panel, artefact control for SMM control protein annotation, biochemical, small-molecule microarray, Alexa647 label, 635/667 nm fluorescence (AID 1117). The note with it: alpha-BTX-A647 binding fluorescence, higher = more signal.
Assay [11] has as its target Albumin (Bos taurus) (UniProt P02769). Put plainly: bovine serum albumin binders on microarray, profiling panel, artefact control for SMM control protein annotation, biochemical, small-molecule microarray, Alexa647 label, 635/667 nm fluorescence (AID 1118).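 Further: score merges 667 nm emission intensity and signal-to-noise per printed compound spot.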 The note with it: BSA-A647 binding, fluorescence 635 nm, higher = more signal.
A short description of assay [12]: small-molecule microarray binders of probe aXIP, primary screen, biochemical, NeuroSMM set, 635/667 nm fluorescence (AID 1119).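 Further: probe is the protein aXip251-270 applied at 1 µg/mL to compound-printed slides; binding of probe to printed compounds measured as 667 nm fluorescence plus signal to noise.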 To be noted: higher = more signal, called active from +8 up or from −8 down.
Assay [13] can be described thus: small-molecule binders of probe aNOTCH3, primary screen, biochemical, small-molecule microarray, 635/667 nm fluorescence (AID 1120).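 Further: probe is a biotin-tagged antibody raised against NOTCH3 rather than NOTCH3 protein; score merges spot fluorescence near 667 nm with spot signal to noise.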 The note with it: higher = more signal.
Assay [14] in a line: small-molecule binders of probe aNOTCH2, primary screen, biochemical, small-molecule microarray, 635/667 nm fluorescence (AID 1121).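 Further: score merges feature fluorescence read at 667 nm with its signal to noise.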 To be noted: higher = more signal.
Assay [15] has as its target Carbonic anhydrase 2 (Homo sapiens) (UniProt P00918). Put plainly: CAII small-molecule binders, profiling panel, biochemical, small-molecule microarray, Alexa647-labelled CAII (AID 1122). The note with it: CAII-A647 binding fluorescence, higher = more signal.
A short description of assay [16]: COS7 lysate on small-molecule microarray, probe aHis, 635 nm (AID 1123).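 Further: z-score combines 667nm fluorescence intensity with signal-to-noise per printed compound spot.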 To be noted: COS7 cell lysate, fluorescence, higher = more signal.
Assay [17] can be described thus: compound binding in COS7 lysate, probe aLAP1, primary screen, cell lysate, small-molecule microarray (AID 1124).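 Further: lysate comes from COS7 cells expressing LAP1 and is applied at 0.3 µg/mL; score merges spot fluorescence near 667 nm with signal-to-noise over triplicate slides.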 The note with it: probe aLAP1, fluorescence, higher = more signal.
Assay [18] has as its system Sam68 (KHDRBS1). Put plainly: Sam68 small-molecule binders, primary screen, biochemical, small-molecule microarray, 635 nm fluorescence (AID 1125).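 Further: score merges 667 nm channel intensity with signal to noise over triplicate slides.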 The note with it: small-molecule microarray binding, higher = more signal.
The subject of assay [19] is Chordin-like protein 2 (CHRDL2). Put plainly: CHRDL2 small-molecule binders, primary screen, biochemical, small-molecule microarray, 635 nm fluorescence (AID 1126).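 Further: printed compound slides probed with Chrdl2 protein at 4 µg/mL for 1 h at 4 C; score merges 667 nm emission intensity with signal to noise over three replicate slides.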 To be noted: small-molecule microarray binding, fluorescence 635 nm; higher = more signal.
The target of assay [20] is Concanavalin-A (Canavalia ensiformis) (UniProt P02866). Put plainly: ConA small-molecule binders, primary screen, artefact control for SMM control protein annotation, biochemical, small-molecule microarray, Alexa647 label, 635 nm (AID 1127).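 Further: z combines 667 nm emission intensity with signal-to-noise across three replicate slides.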 To be noted: ConA-A647 binding fluorescence, higher = more signal.

The source made the active and inactive calls.

Chain of Left-right determination factor 2 (Homo sapiens) (O00292 whole entry, looked up): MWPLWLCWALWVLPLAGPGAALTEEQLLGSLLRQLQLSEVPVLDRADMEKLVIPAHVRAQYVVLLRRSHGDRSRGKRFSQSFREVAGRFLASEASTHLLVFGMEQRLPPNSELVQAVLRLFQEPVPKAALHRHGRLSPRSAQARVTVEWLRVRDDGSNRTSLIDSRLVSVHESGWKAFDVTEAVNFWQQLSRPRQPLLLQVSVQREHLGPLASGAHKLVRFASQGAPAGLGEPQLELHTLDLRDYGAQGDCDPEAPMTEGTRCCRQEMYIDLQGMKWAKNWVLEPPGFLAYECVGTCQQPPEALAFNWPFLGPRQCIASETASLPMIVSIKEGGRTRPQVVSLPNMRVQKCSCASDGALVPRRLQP
Chain of Concanavalin-A (Canavalia ensiformis) (P02866 whole entry, looked up): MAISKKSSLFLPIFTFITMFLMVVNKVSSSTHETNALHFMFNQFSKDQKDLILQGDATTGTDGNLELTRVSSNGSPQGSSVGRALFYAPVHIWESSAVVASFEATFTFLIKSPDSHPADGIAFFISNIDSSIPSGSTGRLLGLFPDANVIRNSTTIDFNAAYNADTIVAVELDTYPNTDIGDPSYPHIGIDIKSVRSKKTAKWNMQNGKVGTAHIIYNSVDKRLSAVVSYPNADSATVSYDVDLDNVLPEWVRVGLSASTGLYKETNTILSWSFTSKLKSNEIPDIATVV
Chain of Alpha-bungarotoxin (Bungarus multicinctus) (P60615 whole entry, looked up): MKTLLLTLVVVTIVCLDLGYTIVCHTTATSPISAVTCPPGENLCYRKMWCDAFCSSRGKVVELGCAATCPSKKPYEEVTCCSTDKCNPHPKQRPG
Chain of Torsin-1A-interacting protein 1 (Homo sapiens) (Q5JTV8 whole entry, looked up): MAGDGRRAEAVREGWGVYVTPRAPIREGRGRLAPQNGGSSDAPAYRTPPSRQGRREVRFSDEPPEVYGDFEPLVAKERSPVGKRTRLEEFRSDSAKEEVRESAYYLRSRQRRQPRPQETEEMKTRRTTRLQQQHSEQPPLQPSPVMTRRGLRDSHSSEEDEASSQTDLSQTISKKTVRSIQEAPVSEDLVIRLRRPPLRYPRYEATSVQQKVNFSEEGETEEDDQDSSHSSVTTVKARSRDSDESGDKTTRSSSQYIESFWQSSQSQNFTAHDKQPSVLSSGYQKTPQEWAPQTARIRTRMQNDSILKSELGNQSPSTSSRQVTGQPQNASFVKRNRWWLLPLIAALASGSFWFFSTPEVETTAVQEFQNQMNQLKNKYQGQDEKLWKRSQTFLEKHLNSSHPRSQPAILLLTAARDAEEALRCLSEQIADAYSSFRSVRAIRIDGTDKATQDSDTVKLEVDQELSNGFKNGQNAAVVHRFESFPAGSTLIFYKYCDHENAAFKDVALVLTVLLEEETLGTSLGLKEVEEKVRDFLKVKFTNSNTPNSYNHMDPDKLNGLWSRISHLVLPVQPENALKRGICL
Chain of Albumin (Bos taurus) (P02769 whole entry, looked up): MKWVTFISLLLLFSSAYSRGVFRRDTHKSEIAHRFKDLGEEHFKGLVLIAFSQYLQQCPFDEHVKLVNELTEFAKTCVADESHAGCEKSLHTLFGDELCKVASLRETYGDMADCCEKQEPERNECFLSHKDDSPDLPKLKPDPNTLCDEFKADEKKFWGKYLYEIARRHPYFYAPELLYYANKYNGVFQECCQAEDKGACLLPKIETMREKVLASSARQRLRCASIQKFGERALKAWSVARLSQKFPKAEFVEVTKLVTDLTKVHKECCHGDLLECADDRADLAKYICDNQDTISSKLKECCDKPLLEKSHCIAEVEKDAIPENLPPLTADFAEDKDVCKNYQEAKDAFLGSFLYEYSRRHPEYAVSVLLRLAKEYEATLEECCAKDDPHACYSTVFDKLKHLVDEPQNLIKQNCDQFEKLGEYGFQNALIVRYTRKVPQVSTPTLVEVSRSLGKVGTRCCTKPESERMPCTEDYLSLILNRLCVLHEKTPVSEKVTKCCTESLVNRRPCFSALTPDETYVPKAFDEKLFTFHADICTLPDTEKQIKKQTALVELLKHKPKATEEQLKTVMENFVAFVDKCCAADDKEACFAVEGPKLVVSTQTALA

On to `CCCN1C(=O)[C@@H]2Cc3c([nH]c4ccccc34)[C@@H](c3cccc(O)c3)N2C1=O`, for which the composite z-score in [1] was 0.672; in assay [3] it was 0.326; in [4] it was 0.0779; in assay [5] it was -0.346; in assay [6], -0.176; in [7], -0.221. Moreover, the composite z-score in assay [8] was -0.0737; in assay [9], -0.489; in [10] it was 0.414; in assay [11] it was -0.17; in assay [13], -0.0967; in assay [14], -0.0859. In addition, the composite z-score in assay [15] was -0.112; in assay [16] it was 0.207; in assay [17], 1.36; in assay [18] it was 0.65; in [19], 0.426; in assay [20] it was 0.46. This compound also returned a z-score in assay [2] of -0.197. In addition, the composite Z-score in [12] is -0.12 (inactive).

For the compound `C#CCOC(=O)N[C@H](C=CCCCC)c1ccccc1`, the composite z-score is -0.0543 in [1]; -0.0624 in [3]; 0.44 in assay [4]; 0.368 in [5]; -0.0888 in assay [6]; 0.413 in assay [7]. For the same compound, the composite z-score in assay [8] was 1.52; in [9], 1.51; in assay [10], -0.194; in [11], 1.02; in assay [13], 0.0077; in assay [14], 0.0964. Further, the composite z-score is 0.88 in [15]; 3.67 in assay [16]; 0.711 in assay [17]; 0.199 in assay [18]; -0.0017 in assay [19]; 0.0429 in assay [20]. Also, the z-score in [2] was -0.498. The composite Z-score in [12] is 0.33 (inactive).

`CC(C)C[C@H]1NC(=O)[C@H](C)NC(=O)[C@@]23C(=O)N[C@@H](Cc4ccccc4)C2[C@H](C)[C@@]2(C)O[C@H]2C3/C=C/C/C=C\CNC1=O` (stereo not given in full): the composite z-score was 0.84 in assay [1]; -0.206 in assay [3]; -0.893 in [4]; -0.806 in [5]; -0.166 in [6]; -0.123 in assay [7]. The composite z-score in assay [8] was 0.202; in [9], 0.462; in [10], -0.086; in assay [11], 0.876; in assay [13] it was -0.227; in assay [14], -0.172. The composite z-score in assay [15] is 0.734; in assay [16], -0.38; in [17] it was -0.229; in assay [18] it was 0.371; in [19] it was 0.409; in assay [20], -0.565. In assay [2], this compound had a z-score of -0.201. Moreover, the composite Z-score in [12] was -0.155 (inactive).

In the case of `COc1cccc(C[C@H]2C[C@@H](CO[Si](C(C)C)(C(C)C)C(C)C)N3C(=O)[C@]4(C(C)=O)O[C@]23[C@H]2C(=O)N(C)C(=O)[C@H]24)c1`, the composite z-score in assay [1] is 1.01; in assay [3], 0.717; in assay [4], 0.293; in [5], -0.23; in assay [6], -0.0721; in [7] it was 0.138. Also, the composite z-score in [8] was -0.158; in assay [9] it was 0.102; in [10] it was 0.866; in assay [11] it was 0.614; in assay [13] it was -0.0647; in [14] it was -0.148. Also, the composite z-score was -0.0064 in assay [15]; 0.0217 in assay [16]; -0.274 in assay [17]; 1.14 in assay [18]; 0.403 in [19]; 0.98 in assay [20]. The compound further had a z-score in assay [2] of -3.15. In addition, the composite Z-score in assay [12] is -0.12 (inactive).

For the compound `CO[C@H]1O[C@H](CO)[C@@H](OC(=O)Nc2ccc(C(F)(F)F)cc2)[C@H](OC(=O)Nc2ccccc2)[C@H]1OC(=O)Nc1ccccc1`, the composite z-score was determined as 0.69 in [1]; 0.513 in [3]; 1.99 in [4]; 0.168 in [5]; 0.133 in assay [6]; 0.342 in assay [7]. In addition, the composite z-score is 1.18 in assay [8]; 0.825 in assay [9]; 2.69 in [10]; 0.868 in assay [11]; 0.248 in [13]; 0.0083 in assay [14]. The composite z-score in assay [15] was 0.565; in [16], 2.68; in assay [17] it was 0.494; in [18], 1.3; in [19], -0.42; in assay [20] it was 1.21. The z-score in assay [2] was -3.84. Besides, the composite Z-score in [12] was -0.465 (inactive).
